Results from the supplement of paper PMC8728848.
This is one part of a sample in which the strongest signals are shown more often than they occur.

Assays:
Assay in all cases: glycan array binding signal (z-score within array); higher = stronger binding
Conditions in all cases: glycan notation: IUPAC condensed, linker removed
Fuc(a1-2)Gal = molecular target: Fuc(a1-2)Gal
In short: (§1)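 Glycan array binding is given as a within-array Z-score, which can be read as non-binding when negative. The arrays, 3228 of them, came from the Consortium for Functional Glycomics database and were retained only where the protein sequence was available. Z-scores were averaged across arrays of the same protein sequence at different concentrations or buffers and across linkers.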

[1] = molecular target: Fuc(a1-2)Gal(b1-3)GalNAc(a1-3)[Fuc(a1-2)]Gal(b1-4)Glc
In short: as §1

[2] = molecular target: Fuc(a1-2)[Gal(a1-3)]Gal(b1-4)GlcNAc(b1-3)[Fuc(a1-2)[Gal(a1-3)]Gal(b1-4)GlcNAc(b1-6)]GalNAc
In short: as §1

[3] = molecular target: Fuc(a1-2)[Gal(a1-3)]Gal(b1-4)[Fuc(a1-3)]GlcNAc(b1-3)GalNAc
In short: as §1

[4] = molecular target: Fuc(a1-2)[GalNAc(a1-3)]Gal(b1-3)GlcNAc(b1-6)GalNAc
In short: as §1

[5] = molecular target: Fuc(a1-2)[GalNAc(a1-3)]Gal(b1-4)GlcNAc(b1-3)Gal(b1-4)GlcNAc(b1-3)Gal(b1-4)GlcNAc
In short: as §1

[6] = molecular target: Fuc(a1-3)[Gal(b1-4)]GlcNAc(b1-6)GalNAc
In short: as §1

[7] = molecular target: Fuc(a1-3)[GalNAc(b1-4)]GlcNAc6S
In short: as §1

Gal(a1-4)Gal(b1-4)Glc = molecular target: Gal(a1-4)Gal(b1-4)Glc
In short: as §1

Gal(b1-3)Gal(b1-4)GlcNAc = molecular target: Gal(b1-3)Gal(b1-4)GlcNAc
In short: as §1

[8] = molecular target: Gal(b1-3)GlcNAc(b1-3)Gal(b1-4)GlcNAc(b1-2)[Gal(b1-3)GlcNAc(b1-3)Gal(b1-4)GlcNAc(b1-6)]Man(a1-6)[Gal(b1-3)GlcNAc(b1-3)Gal(b1-4)GlcNAc(b1-2)Man(a1-3)]Man(b1-4)GlcNAc(b1-4)[Fuc(a1-6)]GlcNAc
In short: as §1

[9] = molecular target: Gal(b1-3)GlcNAc(b1-3)Gal(b1-4)GlcNAc(b1-3)Gal(b1-4)GlcNAc(b1-2)[Gal(b1-3)GlcNAc(b1-3)Gal(b1-4)GlcNAc(b1-3)Gal(b1-4)GlcNAc(b1-6)]Man(a1-6)[Gal(b1-3)GlcNAc(b1-3)Gal(b1-4)GlcNAc(b1-3)Gal(b1-4)GlcNAc(b1-2)Man(a1-3)]Man(b1-4)GlcNAc(b1-4)[Fuc(a1-6)]GlcNAc
In short: as §1

[10] = molecular target: Gal(b1-4)GlcNAc(b1-2)Man(a1-3)[Gal(b1-4)GlcNAc(b1-2)Man(a1-6)]Man(b1-4)GlcNAc(b1-4)GlcNAc
In short: as §1

[11] = molecular target: Gal(b1-4)GlcNAc(b1-2)[Gal(b1-4)GlcNAc(b1-4)]Man(a1-3)[Gal(b1-4)GlcNAc(b1-2)Man(a1-6)]Man(b1-4)GlcNAc(b1-4)GlcNAc
In short: as §1

[12] = molecular target: Gal(b1-4)GlcNAc(b1-3)Gal(b1-4)GlcNAc(b1-2)[Gal(b1-4)GlcNAc(b1-3)Gal(b1-4)GlcNAc(b1-6)]Man(a1-6)[Gal(b1-4)GlcNAc(b1-3)Gal(b1-4)GlcNAc(b1-2)Man(a1-3)]Man(b1-4)GlcNAc(b1-4)[Fuc(a1-6)]GlcNAc
In short: as §1

[13] = molecular target: Gal(b1-4)GlcNAc(b1-3)Gal(b1-4)GlcNAc(b1-3)Gal(b1-4)GlcNAc(b1-2)[Gal(b1-4)GlcNAc(b1-3)Gal(b1-4)GlcNAc(b1-3)Gal(b1-4)GlcNAc(b1-6)]Man(a1-6)[Gal(b1-4)GlcNAc(b1-3)Gal(b1-4)GlcNAc(b1-3)Gal(b1-4)GlcNAc(b1-2)Man(a1-3)]Man(b1-4)GlcNAc(b1-4)[Fuc(a1-6)]GlcNAc
In short: as §1

[14] = molecular target: Gal(b1-4)GlcNAc(b1-3)Gal(b1-4)GlcNAc(b1-3)Gal(b1-4)GlcNAc(b1-3)Gal(b1-4)GlcNAc(b1-2)Man(a1-3)[Gal(b1-4)GlcNAc(b1-3)Gal(b1-4)GlcNAc(b1-3)Gal(b1-4)GlcNAc(b1-3)Gal(b1-4)GlcNAc(b1-2)Man(a1-6)]Man(b1-4)GlcNAc(b1-4)GlcNAc
In short: as §1

[15] = molecular target: Gal(b1-4)GlcNAc(b1-3)Gal(b1-4)GlcNAc(b1-3)Gal(b1-4)GlcNAc(b1-3)Gal(b1-4)GlcNAc(b1-2)Man(a1-3)[Gal(b1-4)GlcNAc(b1-3)Gal(b1-4)GlcNAc(b1-3)Gal(b1-4)GlcNAc(b1-3)Gal(b1-4)GlcNAc(b1-2)Man(a1-6)]Man(b1-4)GlcNAc(b1-4)[Fuc(a1-6)]GlcNAc
In short: as §1

[16] = molecular target: Gal(b1-4)GlcNAc(b1-3)Gal(b1-4)GlcNAc(b1-3)Gal(b1-4)GlcNAc(b1-3)Gal(b1-4)GlcNAc(b1-2)[Gal(b1-4)GlcNAc(b1-3)Gal(b1-4)GlcNAc(b1-3)Gal(b1-4)GlcNAc(b1-3)Gal(b1-4)GlcNAc(b1-6)]Man(a1-6)[Gal(b1-4)GlcNAc(b1-3)Gal(b1-4)GlcNAc(b1-3)Gal(b1-4)GlcNAc(b1-3)Gal(b1-4)GlcNAc(b1-2)Man(a1-3)]Man(b1-4)GlcNAc(b1-4)[Fuc(a1-6)]GlcNAc
In short: as §1

[17] = molecular target: Gal(b1-4)GlcNAc(b1-3)Gal(b1-4)GlcNAc(b1-3)Gal(b1-4)GlcNAc(b1-3)Gal(b1-4)GlcNAc(b1-3)Gal(b1-4)GlcNAc(b1-2)Man(a1-3)[Gal(b1-4)GlcNAc(b1-3)Gal(b1-4)GlcNAc(b1-3)Gal(b1-4)GlcNAc(b1-3)Gal(b1-4)GlcNAc(b1-3)Gal(b1-4)GlcNAc(b1-2)Man(a1-6)]Man(b1-4)GlcNAc(b1-4)GlcNAc
In short: as §1

[18] = molecular target: Gal(b1-4)GlcNAc(b1-3)Gal(b1-4)GlcNAc(b1-3)Gal(b1-4)GlcNAc(b1-3)Gal(b1-4)GlcNAc(b1-3)Gal(b1-4)GlcNAc(b1-2)Man(a1-3)[Gal(b1-4)GlcNAc(b1-3)Gal(b1-4)GlcNAc(b1-3)Gal(b1-4)GlcNAc(b1-3)Gal(b1-4)GlcNAc(b1-3)Gal(b1-4)GlcNAc(b1-2)Man(a1-6)]Man(b1-4)GlcNAc(b1-4)[Fuc(a1-6)]GlcNAc
In short: as §1

[19] = molecular target: Gal(b1-4)GlcNAc(b1-3)Gal(b1-4)GlcNAc(b1-3)Gal(b1-4)GlcNAc(b1-3)Gal(b1-4)GlcNAc(b1-3)Gal(b1-4)GlcNAc(b1-2)[Gal(b1-4)GlcNAc(b1-3)Gal(b1-4)GlcNAc(b1-3)Gal(b1-4)GlcNAc(b1-3)Gal(b1-4)GlcNAc(b1-3)Gal(b1-4)GlcNAc(b1-6)]Man(a1-6)[Gal(b1-4)GlcNAc(b1-3)Gal(b1-4)GlcNAc(b1-3)Gal(b1-4)GlcNAc(b1-3)Gal(b1-4)GlcNAc(b1-3)Gal(b1-4)GlcNAc(b1-2)Man(a1-3)]Man(b1-4)GlcNAc(b1-4)[Fuc(a1-6)]GlcNAc
In short: as §1

B1: rCnSL-A (Clitocybe nebularis) (protein)
chain: VNPNLPGPNDVFVGFRGTNNIVGAIYEKDGIKDTPLNNGADAEMGPGSYITDGLFTARIFASGSAGNNPGTTATVCKIYASGVQWRGAPKGYIPVAYFGNGPTAEQRRQTYLRTLGLPGTAIRFGNLNTNPGQGPTAPRQMVVPPGPLRSLLKASCFPAADTRLPQTLHYFEKRVDWNIITAADSQTWGH
glycan array binding signal (z-score) (Fuc(a1-2)Gal): -0.225 | glycan array binding signal (z-score) [1]: -0.137 | glycan array binding signal (z-score) [2]: -0.176 | glycan array binding signal (z-score) [3]: -0.339 | glycan array binding signal (z-score) [4]: -0.306 | glycan array binding signal (z-score) [5]: -0.002 | glycan array binding signal (z-score) [6]: -0.093 | glycan array binding signal (z-score) [7]: -0.255 | glycan array binding signal (z-score) (Gal(a1-4)Gal(b1-4)Glc): -0.211 | glycan array binding signal (z-score) (Gal(b1-3)Gal(b1-4)GlcNAc): -0.132 | glycan array binding signal (z-score) [8]: 1.95 | glycan array binding signal (z-score) [9]: 3.37 | glycan array binding signal (z-score) [10]: -0.203 | glycan array binding signal (z-score) [11]: 2.67 | glycan array binding signal (z-score) [12]: 3.11 | glycan array binding signal (z-score) [13]: 5.46 | glycan array binding signal (z-score) [14]: 8.55 | glycan array binding signal (z-score) [15]: 2.68 | glycan array binding signal (z-score) [16]: 10.3 | glycan array binding signal (z-score) [17]: 2.36 | glycan array binding signal (z-score) [18]: 5.05 | glycan array binding signal (z-score) [19]: 13.6
